Screening data from PubChem BioAssay.
Only some compounds are listed: those with a hit (about 1.3% of all), similar ones and a draw of the others.
PvdQ acylase – P. aeruginosa PvdQ acylase inhibition; purified PvdQ acylase, fluorescence plate reader; inhibition, % at 10 µM; hit rate 0.063% among 340,000; in the data active means inhibition above about 30%, passing the limit was not always enough;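 further: 0% = vehicle neutral wells and 100% = reference inhibitor wells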
Yeast superoxide – caloric restriction mimetics inhibiting age-related superoxide in yeast | hit rate 0.18% among 330,000 | superoxide response (% of plate mean), % at 10 µM | S. cerevisiae aged cells, superoxide DHE fluorescence; active compounds read low;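 active means superoxide response under a set limit, about three screen SD below normal, cut at about 65% in these data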;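 further: yeast aged for seven days with compound at 30 °C before DHE staining; 100% = average MFI of all compound-treated wells on the plate with controls excluded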
HTR5A ag – HTR5A agonism, opioid heterodimer counter-screen; P47898; HTR5A agonist assay, luminescence, cell-based; activation, % at 9.3 µM; hit rate 0.61% among 340,000; AID 504692; in the data active means activation mostly above about 9.5%, no sharp cut-off; inactive means mostly below about 7.6%;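 further: 0% = cells with vehicle only and 100% = reference agonist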
Target sequence (P47898 whole entry, looked up): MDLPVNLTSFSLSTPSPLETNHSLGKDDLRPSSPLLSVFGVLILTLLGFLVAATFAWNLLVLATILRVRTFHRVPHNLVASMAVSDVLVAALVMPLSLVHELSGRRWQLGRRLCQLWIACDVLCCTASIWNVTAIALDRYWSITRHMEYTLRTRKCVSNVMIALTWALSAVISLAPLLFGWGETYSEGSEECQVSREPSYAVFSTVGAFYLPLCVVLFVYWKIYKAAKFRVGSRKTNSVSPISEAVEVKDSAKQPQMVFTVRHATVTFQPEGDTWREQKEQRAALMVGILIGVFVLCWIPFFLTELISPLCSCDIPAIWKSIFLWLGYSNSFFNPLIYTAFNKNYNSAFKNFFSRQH
HTR5A inv ag – counter-screen for OPRM1-OPRD1 inverse agonists: human HTR5A inverse agonism; HTR5A cell line, luminescence; hit rate 0.083% among 340,000; AID 504634; P47898; inhibition, % at 9.3 µM; in the data active means inhibition mostly above about 23%, no sharp cut-off; inactive means mostly below about 18%;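 further: 0% = cells with DMSO and 100% = no-cell wells with DMSO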
MOR-DOR ag-1 – OPRM1-OPRD1 heterodimerization agonism; activation, % at 9.3 µM; hit rate 0.3% among 340,000; AID 504326; cells, luminescence; P35372+P41143;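 further: 0% = vehicle-treated cells and 100% = reference agonist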
OPRM1-OPRD1 inv – inverse agonists of human mu-delta opioid receptor heterodimerization | P35372+P41143 | cell-based MOR-DOR heterodimer luminescence, inverse agonism | inhibition, % at 9.3 µM | hit rate 0.21% among 340,000; in the data active means inhibition above about 22%, passing the limit was not always enough;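 further: 0% = cells with DMSO and 100% = wells without cells with DMSO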
MOR-DOR ag-2 – promotes OPRM1-OPRD1 heterodimerization in HTR5A counter-screen. activation, % at 9.3 µM. shares compounds with HTR5A ag. AID 504913. U2OS counter-screen cells, complementation luminescence, 3 h. hit rate 13% among 800
HTR5A ag confirm – confirmation of human HTR5A agonists; shares compounds with HTR5A ag; HTR5A agonist cell assay, luminescence; activation, % at 9.3 µM; hit rate 17% among 800; AID 504915; in the data active means activation above about 17%;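 further: 0% = cells with vehicle only and 100% = full reference agonist response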
* marks the source's active call; other numbers are inactive results; · = no result given. Unless noted, no stated cut-off is given here; in the data, active means activation above about 18%; inactive means the rest.

SMILES	PvdQ acylase	Yeast superoxide	HTR5A ag	HTR5A inv ag	MOR-DOR ag-1	OPRM1-OPRD1 inv	MOR-DOR ag-2	HTR5A ag confirm
COc1ccc(OC)c2sc(N(CCCN(C)C)C(=O)c3ccc(S(=O)(=O)N4CCc5ccccc5C4)cc3)nc12	·	98	·	·	·	·	·	·
CCOC(=O)c1nn(-c2ccccc2Cl)c(=O)cc1OCC(=O)Nc1cccc(OC)c1	2	104	-7	-2	-3	15	·	·
COC1=C(c2ccccc2)C(=O)c2ccccc2C1=O	-8	127	-3	36	8	-57	·	·
CC(c1ccc(O)cc1)(c1ccc(O)cc1)c1ccc(CCBr)cc1	-13	127	15*	-53	-1	6	7	3
COc1ccccc1NCC(=O)N/N=C(\C)c1ccc(Br)s1	9	100	46*	-103	-1	7	6	36*
Cn1c(=O)c(C(=O)NNC(=O)c2cccc(Cl)c2)c(O)c2ccccc21	3	81	3	-8	0	2	·	·
c1cc(-c2cc3cc4c(cc3cn2)OCO4)cs1	-3	95	9	-28	-2	14	·	·
Nc1ccc(C(=O)N/N=C/c2cn(Cc3ccc(F)cc3)c3ccccc23)cc1	4	108	4	5	-3	16	·	·
CC[C@H](C)[C@H]1CNC(=S)N1CC1CCN(CCCC2CCCC2)CC1	-10	·	-1	3	-2	8	·	·
CCOC(=O)N1CCc2c(sc(NC(=O)C3COc4ccccc4O3)c2C(N)=O)C1 (stereo unspecified)	-9	94	44*	-95	1	-3	2	60*
FC(F)(F)c1cnc(N2CCCN(C(=S)Nc3ccccc3)CC2)c(Cl)c1	14	92	17*	-44	7	-34	-2	0
CC(=O)Nc1ccc(NC2CCCCC2NS(=O)(=O)c2ccccc2)cc1 (stereo unspecified)	-15	94	-5	14	-1	6	·	·
COC(=O)C1=C(C)N(Cc2ccccc2)C(=NCc2cc(OC)c(OC)c(OC)c2)N[C@H]1c1ccccc1	-1	102	0	-23	-1	6	·	·
COc1cc(NC(=O)CNc2cccc(S(=O)(=O)N3CCOCC3)c2)cc(OC)c1	3	·	-2	5	0	-2	·	·
O=C(CSc1ccc2ccccc2n1)c1ccc2c(c1)OCO2	15	83	40*	-121	0	-1	5	53*
Cc1ccc2nc(-c3ccccc3O)c(Nc3ccc4c(c3)OCCO4)n2c1	-7	81	20*	-54	0	1	4	37*
COc1ccc(CCN=C(C)c2cc(C)c(C)cc2O)cc1OC	-17	92	4	-14	-1	3	·	·
CCCCCCCCOC(=O)CCc1c(C)[nH]c(=S)[nH]c1=O	-2	101	15*	-62	5	-31	4	7
CCCCOc1ccc(C(=O)N/C(=C\c2cccc([N+](=O)[O-])c2)C(=O)OC(C)C)cc1	-23	100	16*	8	5	-21	1	2
O=C(NCCc1c[nH]c2ccccc12)C(=O)NCC1OCCN1S(=O)(=O)c1cc(F)ccc1F (stereo unspecified)	12	104	34*	-6	1	-4	1	45*
CON(C)C(=O)/C=C/c1ccc([B-](F)(F)F)cc1	-9	·	-1	2	-3	12	·	·
Cn1nccc1C(=O)N1CCN(c2ccccc2F)CC1	-5	101	6	-23	-3	17	·	·
COc1ccc(CN(C(=O)CSc2nnc(-c3c[nH]c4ccccc34)o2)c2ccc(F)cc2)cc1OC	-25	89	16*	-44	4	-23	27*	1
Cc1ccc(C)c(NC(=O)COc2coc(CN3CCc4ccccc43)cc2=O)c1	-12	96	16*	-39	1	-7	4	2
CCOc1ccc(C(=O)Nc2ccc(NC(=O)c3ccco3)c(Cl)c2)cc1Br	8	90	19*	-83	16	-84	40*	4
SMILES	PvdQ acylase	Yeast superoxide	HTR5A ag	HTR5A inv ag	MOR-DOR ag-1	OPRM1-OPRD1 inv	MOR-DOR ag-2	HTR5A ag confirm
Cc1cc(C)c(S(=O)(=O)Nc2ccc(-c3cn4ccccc4n3)cc2)c(C)c1	-12	92	14*	-19	4	-16	1	40*
O=S(=O)(Cc1ncc(C(F)(F)F)cc1Cl)c1ccccc1	-3	91	0	2	-3	13	·	·
CC(C)(C)C1CCC(=NNc2nc3ccccc3[nH]2)CC1 (stereo unspecified)	-10	104	-1	1	-1	7	·	·
S=C(Nc1ccc(Oc2ccc(NC(=S)NC3CCCCC3)cc2)cc1)NC1CCCCC1	-2	113	2	-7	1	-6	·	·
CC1CCCN(C(=O)COC(=O)c2cc(-c3cccs3)nn2-c2ccccc2)C1 (stereo unspecified)	4	116	-3	9	1	-9	·	·
COc1nc(-c2ccccc2)ccc1-c1noc(-c2cccs2)n1	-5	88	19*	-23	-3	18	2	-2
Cc1ccc(C(=O)N/C(=C\c2cccs2)C(=O)NCCc2c[nH]c3ccccc23)cc1	0	111	15*	-46	2	-13	20*	6
C=CCN=C1S/C(=C/c2cccc([N+](=O)[O-])c2)C(=O)N1CC=C	3	107	-1	-5	0	1	·	·
C/C(=N\NC(=O)c1ccc(Cl)cc1)c1ccc(Br)s1	-6	95	3	-8	3	-16	·	·
Cc1sc2ncnc(NCC(c3ccccc3)N(C)C)c2c1C (stereo unspecified)	-10	98	4	-11	6	-41	·	·
CCC(C(=O)Nc1ccon1)c1ccccc1 (stereo unspecified)	-7	99	5	-3	-1	8	·	·
NC(=O)COc1c(-c2ccc(Br)o2)oc2ccccc2c1=O	-6	106	8	-30	0	2	·	·
Cc1cc(F)ccc1S(=O)(=O)N1CCCOC1CNC(=O)C(=O)NCCc1c[nH]c2ccccc12 (stereo unspecified)	-7	99	16*	-75	-1	4	43*	4
COc1cc2c(cc1NC(=O)CN1CCN(S(=O)(=O)c3ccc(C)cc3)CC1)oc1ccccc12	8	111	15*	-32	2	-10	218*	2
COc1c(C)cc(S(=O)(=O)N2CCOCC2)c(C)c1C	-9	91	1	20	-3	15	·	·
COc1ccc(CCNS(=O)(=O)c2ccc(OC)c(OC)c2)cc1OC	-4	85	17*	-48	-1	6	2	-3
